# Laboratory results taken from PMC11062922 (Nature Chemical Biology, 2023).
# Key:
# Parameters in all cases: species or system human, MV4-11 + K-562 + COLO205 + SK-N-BE2 + OVCAR-8
# ADRBK1 = details: read-out: apparent Kd; compound concentrations: 100 nM and 1000 nM (sheet 'Samples'), CATDS: 0.31449304008803602; n = 1
# MAPK9 = details: read-out: apparent Kd; compound concentrations: 100 nM and 1000 nM (sheet 'Samples'), CATDS: 0.30035248026311001; n = 1
# PRKACG = details: read-out: apparent Kd; compound concentrations: 100 nM and 1000 nM (sheet 'Samples'), CATDS: 0.40146810270516797; n = 1
# AKT2 = details: read-out: apparent Kd; compound concentrations: 100 nM and 1000 nM (sheet 'Samples'), CATDS: 4.2627279294918302E-2; n = 1
# AKT3 = details: read-out: apparent Kd; compound concentrations: 100 nM and 1000 nM (sheet 'Samples'), CATDS: 2.7204551549319601E-2; n = 1
# CIT = details: read-out: apparent Kd; compound concentrations: 100 nM and 1000 nM (sheet 'Samples'), CATDS: 2.7482144104810799E-2; n = 1
# GSK3A = details: read-out: apparent Kd; compound concentrations: 100 nM and 1000 nM (sheet 'Samples'), CATDS: 6.2878990302183399E-2; n = 1
# GSK3B = details: read-out: apparent Kd; compound concentrations: 100 nM and 1000 nM (sheet 'Samples'), CATDS: 5.5559924345407602E-2; n = 1
# LATS1 = details: read-out: apparent Kd; compound concentrations: 100 nM and 1000 nM (sheet 'Samples'), CATDS: 4.8333915347555698E-2; n = 1
# MARK2 = details: read-out: apparent Kd; compound concentrations: 100 nM and 1000 nM (sheet 'Samples'), CATDS: 4.76140671076506E-2; n = 1
# MARK3 = details: read-out: apparent Kd; compound concentrations: 100 nM and 1000 nM (sheet 'Samples'), CATDS: 5.1082901600924303E-2; n = 1
# MARK4 = details: read-out: apparent Kd; compound concentrations: 100 nM and 1000 nM (sheet 'Samples'), CATDS: 4.9590510521074001E-2; n = 1
# PAK4 = details: read-out: apparent Kd; compound concentrations: 100 nM and 1000 nM (sheet 'Samples'), CATDS: 0.104490197523791; n = 1
# PAK6 = details: read-out: apparent Kd; compound concentrations: 100 nM and 1000 nM (sheet 'Samples'), CATDS: 0.160954118330599; n = 1
# PKN1 = details: read-out: apparent Kd; compound concentrations: 100 nM and 1000 nM (sheet 'Samples'), CATDS: 6.8915050548370396E-2; n = 1
# PRKAA2 = details: read-out: apparent Kd; compound concentrations: 100 nM and 1000 nM (sheet 'Samples'), CATDS: 2.6285000431917799E-2; n = 1
# PRKACA = details: read-out: apparent Kd; compound concentrations: 100 nM and 1000 nM (sheet 'Samples'), CATDS: 4.9144940605522901E-2; n = 1
# PRKAG2 = details: read-out: apparent Kd; compound concentrations: 100 nM and 1000 nM (sheet 'Samples'), CATDS: 2.7426405634362501E-2; n = 1
# PRKCB = details: read-out: apparent Kd; compound concentrations: 100 nM and 1000 nM (sheet 'Samples'), CATDS: 2.6716167566890599E-2; n = 1
# PRKCD = details: read-out: apparent Kd; compound concentrations: 100 nM and 1000 nM (sheet 'Samples'), CATDS: 3.7280479553999199E-2; n = 1
# PRKCQ = details: read-out: apparent Kd; compound concentrations: 100 nM and 1000 nM (sheet 'Samples'), CATDS: 2.7638944484762E-2; n = 1
# PRKG1 = details: read-out: apparent Kd; compound concentrations: 100 nM and 1000 nM (sheet 'Samples'), CATDS: 7.0196377588655406E-2; n = 1
# PRKX = details: read-out: apparent Kd; compound concentrations: 100 nM and 1000 nM (sheet 'Samples'), CATDS: 0.203063152086782; n = 1
# RPS6KA4 = details: read-out: apparent Kd; compound concentrations: 100 nM and 1000 nM (sheet 'Samples'), CATDS: 3.80124112320347E-2; n = 1
compound,measurement,setting,value
COC(=O)c1c(-c2ccccc2)c2cc(OC)ccc2c(=O)n1Cc1ccccc1 [TPKI-97],potency estimated from few doses,ADRBK1,1400 nM
same,potency estimated from few doses,MAPK9,1550 nM
same,potency estimated from few doses,PRKACG,872 nM
CCn1c(-c2nonc2N)nc2c(C#CC(C)(C)O)ncc(OC3CCNCC3)c21.O=C(O)C(F)(F)F [GSK619487A],potency estimated from few doses,AKT2,91.5 nM
same,potency estimated from few doses,AKT3,1300 nM
same,potency estimated from few doses,CIT,1190 nM
same,potency estimated from few doses,GSK3A,26.9 nM
same,potency estimated from few doses,GSK3B,38 nM
same,potency estimated from few doses,LATS1,58.6 nM
same,potency estimated from few doses,MARK2,61.6 nM
same,potency estimated from few doses,MARK3,49 nM
same,potency estimated from few doses,MARK4,53.9 nM
same,potency estimated from few doses,PAK4,7.55 nM
same,potency estimated from few doses,PAK6,2.74 nM
same,potency estimated from few doses,PKN1,21.1 nM
same,potency estimated from few doses,PRKAA2,1810 nM
same,potency estimated from few doses,PRKACA,55.5 nM
same,potency estimated from few doses,PRKAG2,1210 nM
same,potency estimated from few doses,PRKCB,1540 nM
same,potency estimated from few doses,PRKCD,162 nM
same,potency estimated from few doses,PRKCQ,1130 nM
same,potency estimated from few doses,PRKG1,20.1 nM
same,potency estimated from few doses,PRKX,1.58 nM
same,potency estimated from few doses,RPS6KA4,148 nM
